± gives the standard deviation.

For the test, the system named is OVCAR-3-derived ovarian cancer stem-like cells (spheroids). Kind of test: cell growth relative to untreated control; higher = more growth (less inhibition). As to conditions: 2.29 µM; 96 h. The procedure, abridged: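 Stem-like cells derived from OVCAR-3 spheroids were dissociated with trypsin and seeded at 50,000 cells/mL in stem cell medium in ultra-low attachment 96-well plates, then preincubated for 24 h. Each compound was added at 2.29 uM to 4 replicate wells and left for 96 h at 37°C, 5% CO2. Viability came from TOX8 resazurin fluorescence (ex 560/em 590 nm) read after 4 h. Percent growth was expressed relative to untreated wells, after blank subtraction and removal of outliers by the Grubbs test.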

Molecule `CCCCOCc1cc(CN2CCN(C)CC2)c(O)c2ncccc12` yielded a cell growth of 85.3 ± 33%.
Regarding `CC(=O)C1=C(O)C2(O)C(=O)c3c(c(C)c4ccc(C)c(O)c4c3O)CC2C(N)C1=O` (stereo not drawn), the cell growth worked out at 118 ± 30%.
`CC(C)C(C)C=CC(C)C1CCC2C3=CC=C4CC(O)CCC4(C)C3CCC21C` (stereo not drawn): the cell growth came to 97.6 ± 23%.
`O=C1Nc2c(Cl)cc(Cl)cc2C1=O`: the cell growth was found to be 22.4 ± 13%.
`Cc1c2ccc3ccccc3c2c[n+]2ccccc12` gave a cell growth of 88.9 ± 14%.
As for `NC1(CCNC(=O)c2ccccc2)CCN(C(=O)c2ccccc2)CC1`, the cell growth was found to be 118 ± 19%.
Next, `CC1C(Oc2c(-c3ccc(O)c(O)c3)oc3c(O)cc(O)cc3c2=O)OC(O)C(O)C1O` (stereo not drawn): 77.6 ± 18%; `NC(=O)c1c([N+](=O)[O-])cc(C(F)(F)F)cc1[N+](=O)[O-]`: 63.9 ± 13%.
Molecule `COc1ccc(N=Cc2ccc(N(CCC#N)S(=O)(=O)c3ccccc3)cc2C)cc1` registered a cell growth of 80.6 ± 28%.
In the case of `Cn1cnc([N+](=O)[O-])c1Sc1nnc(-c2cccnc2)n1C`, the cell growth amounted to 151 ± 61%.
`CN(C)C(=S)/N=c1\ss/c(=N\C(=S)N(C)C)n1-c1ccc2c(c1)OCO2` returned a cell growth of 76.4 ± 5.8%.
Under `CN(CCc1ccccn1)c1ccc2c(c1)C(=O)c1ccccc1-2` stands 103 ± 32%; under `CC[C@@]1(O)C(=O)OCc2c1cc1n(c2=O)Cc2cc3c(N)cccc3nc2-1`, 46.5 ± 11%.
`CCN(CC)CCNC(=O)c1nn(-c2ccc(Cl)cc2)c2c1CCc1cc(OC)ccc1-2` showed a cell growth of 79.1 ± 11%.
In turn, `C/C(=N\NC(=S)N1CCC1)c1ccccn1` registered a cell growth of 20.6 ± 4%.
`c1ccc2c(c1)nnn1c3cnccc3nc21` displayed a cell growth of 58.8 ± 9.3%.
`S=C1Nc2cnc3ccccc3c2SC1c1ccccc1` (stereo not drawn) showed a cell growth of 9.8 ± 3.9%.
As for `O=C1Nc2ccc(Br)cc2/C1=C\C(=O)c1ccccc1`, the cell growth is 96.9 ± 11%.
Molecule `Nc1nc2n[nH]nc2c(=O)[nH]1` returned a cell growth of 91.6 ± 14%.
Molecule `COc1ccc(/C(=N/O)C(c2ccc(OC)cc2)C2C(=O)Oc3ccccc32)cc1` (stereo not drawn) registered a cell growth of 73.1 ± 14%.
Under `CN(C)c1cccc(F)c1C(=O)NC(=O)Nc1ccc(Cl)cc1` stands 102 ± 28%.
Molecule `CN1CCN(CN2C(=O)C3C4C=CC(C3C2=O)C2C3C(=O)N(CN5CCN(C)CC5)C(=O)C3C42)CC1` (stereo not drawn) yielded a cell growth of 91.4 ± 32%.
With `COc1ccc2cc3[n+](cc2c1OC)CCc1cc2c(cc1-3)OCO2`, the cell growth was 57.3 ± 7.4%.
For the molecule `C[C@]12C=CC(=O)C=C1[C@@H](F)C[C@H]1[C@@H]3CC[C@](O)(C(=O)CO)[C@@]3(C)C[C@H](O)[C@@]12F`, the cell growth was 80 ± 22%.
`CCN(CC)CCOc1ccccc1/C=C/c1noc2ccccc12` showed a cell growth of 79.3 ± 18%.
Take `CCN(CC)CCCC(C)Nc1c2ccc(Cl)cc2nc2ccc(OC)cc12` (stereo not drawn): the cell growth came to 37.6 ± 6.1%.
`CN/N=C(\C)C(CN1CCCCC1)C(C1=C(O)c2ccccc2OC1)c1ccccc1` (stereo not drawn) showed a cell growth of 94.9 ± 41%.
The molecule `CC1=C2C(=CO[C@H](C)[C@H]2C)C(=O)C(C(=O)O)=C1O` had a cell growth of 112 ± 18%.
For the molecule `Cc1cc2c(cc1C)[n+](=O)c(C(=O)/C=C/c1ccccc1[N+](=O)[O-])c(C)n2[O-]`, the cell growth was determined as 123 ± 66%.
Consider `CC(C)=CCC(OC(=O)C=C(C)C)C1=CC(=O)c2c(O)ccc(O)c2C1=O` (stereo not drawn), for which the cell growth was 35 ± 16%.
`CCC(C#N)(c1ccccc1)N(CCc1ccccc1)C(=O)c1ccccc1` (stereo not drawn) registered a cell growth of 129 ± 28%.
Take `COCC(=O)OC1CCn2c1nc1c2C(=O)C(C)=C(NC(C)=O)C1=O` (stereo not drawn): the cell growth was 76.1 ± 12%.
In turn, `Cc1ccc(NC(=O)c2cccc([N+](=O)[O-])c2O)c(C)c1` returned a cell growth of 110 ± 19%.
Molecule `C(=C/c1nc2ccccc2o1)/c1ccc2c(c1)OCO2` yielded a cell growth of 94 ± 16%.
Next, `CCN(CC)c1ccc2cc3ccc(=[N+](CC)CC)cc-3oc2c1`: 45.5 ± 10%.
Next, `COC1C(O)=C2C(=O)OC(C)(O)/C=C/C=C\C=C/C=C/C(c3ccccc3)NC(=O)/C=C/C=C/C=C/C=C/C2(C)C1O` (stereo not drawn): 71.7 ± 31%; `[O-][S+]1c2ccccc2N=C(c2cccc3ccccc23)CC1c1cccc2ccccc12` (stereo not drawn): 84.1 ± 16%; `NC(=O)C1=C[C@H]2[C@H]3C=C[C@@]2(O)C(=O)O[C@@H]3O1`: 91.3 ± 15%.
`CCCCCCCCCCCCCCCC[N+](C)(C)Cc1ccc(F)cc1` came in with a cell growth of 54.1 ± 9.8%.
Under `CC(C)c1ccc2nc3ccc(C(=O)NCCN(C)C)cn3c(=O)c2c1` stands 79.4 ± 21%; under `COc1cc2c(c(OC)c1OC)-c1c(cc3c(c1OC)OCO3)CC(C)C(C)(O)C2OC(=O)c1ccccc1` (stereo not drawn), 130 ± 29%.
Turning to `O=c1[nH]c2ccc(O)cc2o1`, the cell growth worked out at 80.8 ± 13%.
The molecule `O=C1c2ccccc2C(=O)c2sc(Nc3ccc(Cl)c(Cl)c3)nc21` came in with a cell growth of 9.6 ± 7%.
In the case of `Oc1ccc2ccccc2c1N=Nc1cccc2ccccc12`, the cell growth stood at 82.9 ± 12%.
Under `O=[N+]([O-])c1ccc(N=Nc2c(O)[nH]c3ccccc23)c([N+](=O)[O-])c1` stands 132 ± 29%; under `COc1ccc2c(c1)CCc1c-2n[nH]c1-c1[nH]nc2c1CCc1cc(OC)ccc1-2`, 87.5 ± 18%.
Turning to `O=C1C(CN2CCCCC2)CCCC1CN1CCCCC1` (stereo not drawn), the cell growth amounted to 62.5 ± 28%.
`O=C1Oc2ccccc2C(=O)/C1=C1\C=C(c2ccccc2)SS1` yielded a cell growth of 158 ± 71%.
Consider `N#CCCN(c1ccc(C=O)cc1)S(=O)(=O)c1ccccc1`, for which the cell growth was determined as 116 ± 22%.
For `CCOC(=O)/N=C(\N)SCc1ccccc1`, the cell growth amounted to 78.4 ± 11%.
`CC(C)(C)c1ccc(O)c(CN(Cc2cc(C(C)(C)C)ccc2O)C2CCCCC2)c1`: the cell growth was 145 ± 56%.
On to `O=C(c1ccccc1)C(c1ccccc1)C1(O)C(=O)Nc2c(Cl)cc(Cl)cc21` (stereo not drawn), for which the cell growth was determined as 114 ± 29%.
On to `O=C(CC1(O)C(=O)Nc2c(Cl)cc(Cl)cc21)c1cccc2ccccc12` (stereo not drawn), for which the cell growth came out at 90.9 ± 16%.

The values are drawn from the supplement of paper PMC3484114.
